According to PubChem BioAssay (NCI):
About 83,000 compounds went through this panel and 20% of them were active in at least one assay; those are over-represented in the sample as a whole.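 Cell lines were cultured in 96-well plates, exposed to a single compound concentration, and assessed for percent growth 48 hours later.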 Values without a mark were called inactive. Calls of active or inactive are those of the source.

What follows are compounds tested on OVCAR-5 ovarian (assay: NCI-60 one-dose screen, 48 h (100 = growth as untreated, 0 = no growth, -100 = all killed)). Conditions: 10 µM unless noted.
Procedure: Growth inhibition of the OVCAR-5 human tumor cell line is measured as a screen for anti-cancer activity. Cells are grown in 96 well plates and exposed to the test compound for 48 hours. Compounds are tested at a single concentration, which is 10^-5 M for most compounds. The reported endpoint is percent growth (GI% or GIPRCNT), where numbers from 0 - 100% represent growth inhibition, and numbers from -100% - 0 represent cell death. For example, a value of 40 represents 60% growth inhibition. A value of 0 means no net growth occurred over the course of the experiment. A value of -40 indicates 40% of cells at the beginning of the experiment died by the end of the experiment. A value of -100 means all cells are dead at the end of the experiment.
NCI-60 Human Tumor Cell Lines Screen was performed using the standard one-dose NCI protocol, which is described in more detail at https://dtp.cancer.gov/discovery_development/nci-60/default.htm.
Compounds with GIPRCNT values below 10 were considered active. Activity score was based on GIPRCNT using the following formula: […]
Score is 0 for GIPRCNT values of 100 or above, 50 for GIPRCNT values of 0, and 100 for GIPRCNT values of -100.

Q: With `c1ccc2c(-c3c[nH]c4ccccc34)c3c(cc2c1)[nH]c1ccccc13` as the compound, how does the growth read?
A: The growth was 96%.

Q: How did the growth turn out when `C=C(C)[C@@H]1CC[C@]2(C(=O)N3CCN(C)CC3)CC[C@]3(C)[C@H](CC[C@@H]4[C@@]5(C)CC[C@H](O)C(C)(C)[C@@H]5CC[C@]43C)[C@@H]12` was run?
A: Its growth is -13.8% (active).

Q: With `O=C(Nc1ccc(-c2ccc3c(c2)NC(=O)/C3=C\c2ccc[nH]2)cc1)NC1CC1` as the compound, how does the growth read?
A: The growth was 105%.

Q: Which growth does the source give for `Cc1c(C(=O)NCCC(=O)NO)sc2ncnc(Nc3ccc(NC(=O)Nc4cccc(C(F)(F)F)c4)cc3)c12` here?
A: The growth was 104%.

Q: How did the growth turn out when `OC(c1ccc(F)c(C(F)(F)F)c1)c1cnccc1NC1CCCCC1` (stereo not given) was run?
A: Its growth is 85.3%.

Q: How did the growth turn out when `CC[C@]12C=CCN3CC[C@@]4(c5cc(NC(=O)CCC(=O)O[C@H]6CC[C@H]7[C@@H]8CCC9=CC(=O)CC[C@@H]9[C@H]8CC[C@]67C)c(OC)cc5N(C)[C@H]4[C@@](O)(C(=O)OC)[C@@H]1OC(C)=O)[C@@H]32` was run?
A: Its growth is 96.1%.

Q: How did the growth turn out when `Cc1nc2ccc(Cl)cn2c1-c1nnc(SCc2ccc([N+](=O)[O-])cc2)o1` was run?
A: Its growth is 83.7%.

Q: `O=C(Nc1ccc(Cl)cc1)c1cc(NCc2cc(O)ccc2O)ccc1O` was tested. Which growth did it give?
A: Its growth is 116%.

Q: Which growth does the source give for `COc1cc(-c2n/c(=C\c3c(O)[nH]c4ccc(Cl)cc34)cc3c2=Nc2ccccc2-3)ccc1F` here?
A: The growth was 74%.

Q: `C=C1C(=O)O[C@H]2[C@H]1CC/C(COC(=O)NCc1c[nH]c3ccc(Br)cc13)=C\CC[C@@]1(C)O[C@@H]21` was tested. Which growth did it give?
A: The growth was -20.7% (active).

Q: How did the growth turn out when `Cc1cccc(C)c1N=c1oc2ccc(Cl)cc2nc1-c1ccccc1O` was run?
A: The growth was 81.3%.

Q: Which growth does the source give for `COc1ccc(OC)c(CCn2cncc2-c2c[nH]c3ccccc23)c1` here?
A: Its growth is 94.4%.

Q: `CCN(CC)CCn1c(=O)c2cc(OC)c(OC)cc2c2ccc3cc4c(cc3c21)OCO4` was tested. Which growth did it give?
A: Its growth is 64.9%.

Q: For `CCCCOc1ccc(/C=N/Nc2cc(C)nc3ccc(Br)cc23)cc1`, which growth is on record?
A: The growth was 100%.

Q: How did the growth turn out when `CCOc1ccc(/C=N/Nc2cc(C)nc3ccc(Br)cc23)cc1` was run?
A: The growth was 89.2%.

Q: Which growth does the source give for `CCOC(=O)c1ccc2c(c1)ncn2-c1ccc(NC(=O)Nc2cccc(C)c2)cc1` here?
A: Its growth is 85.5%.

Q: For `COc1cc(/C=C/C(=O)c2nc3cc(F)ccc3nc2C)cc(OC)c1OC`, which growth is on record?
A: Its growth is 89.7%.

Q: For `CN1CCN(C(=O)[C@]23CCC(C)(C)C[C@H]2C2=CC[C@@H]4[C@@]5(C)C/C(=C/c6ccncc6)C(=O)C(C)(C)[C@@H]5CC[C@@]4(C)[C@]2(C)CC3)CC1`, which growth is on record?
A: The growth was 86.9%.

Q: With `C=C1C(=O)O[C@H]2[C@H]1CC/C(CNC(=O)/C=C/c1ccccc1)=C\CC[C@@]1(C)O[C@@H]21` as the compound, how does the growth read?
A: Its growth is -21.6% (active).

Q: With `CNC(=O)c1cccc(Cn2nc(C)c(NC(=O)c3ccc(COc4ccc(C(F)(F)F)cc4C)cc3)c2C)c1` as the compound, how does the growth read?
A: The growth was 100%.

Q: `COc1ccc(C/C(C)=C(/c2ccc(OCCCN(C)C)cc2)c2ccc(OC(C)=O)cc2)cc1` was tested. Which growth did it give?
A: Its growth is 85.7%.

Q: With `CCCCCCCCCCCCCCCC[N+]1(C)CCN(SN2CC[N+](C)(CCCCCCCCCCCCCCCC)CC2)CC1` as the compound, how does the growth read?
A: Its growth is 50%.

Q: With `Brc1ccc(Nc2csc(-c3ccccn3)n2)cc1` as the compound, how does the growth read?
A: Its growth is 76.6%.

Q: Which growth does the source give for `COc1cc2cc(CN3CCN(c4nccc(-c5ccc6ccccc6c5)n4)CC3)c(=O)[nH]c2cc1OC` here?
A: The growth was 102%.

Q: `CC(=O)[C@@H]1CC[C@]2(C(N)=O)CC[C@]3(C)[C@H](CC[C@@H]4[C@@]5(C)CCCNC(C)(C)[C@@H]5CC[C@]43C)[C@@H]12` was tested. Which growth did it give?
A: The growth was 91.5%.

Q: For `O=S(=O)(NCCCNc1nccc(-c2c(-c3cccc(F)c3)nc3sccn23)n1)c1cccc(F)c1`, which growth is on record?
A: The growth was 110%.

Q: `CCCC/C=N/NC(=S)NCc1ccccc1` was tested. Which growth did it give?
A: Its growth is 92.7%.

Q: How did the growth turn out when `CCOC(=O)Nc1ccc(-c2ccc3c(c2)NC(=O)/C3=C\c2ccc[nH]2)cc1` was run?
A: The growth was 72.8%.

Q: With `C[C@H]1[C@H](C)CC[C@]2(C(=O)NCC#CCN3CCN(C)CC3)CC[C@]3(C)C(=CC[C@@H]4[C@@]5(C)Cc6c([nH]c7ccccc67)C(C)(C)[C@@H]5CC[C@]43C)[C@H]12` as the compound, how does the growth read?
A: The growth was 94.4%.

Q: With `C=C(C)[C@@H]1CC[C@]2(C(=O)N3CCN(C)CC3)CC[C@]3(C)[C@H](CC[C@@H]4[C@@]5(C)C/C(=C/c6cccnc6)C(=O)C(C)(C)[C@@H]5CC[C@]43C)[C@@H]12` as the compound, how does the growth read?
A: Its growth is 100%.

Q: How did the growth turn out when `COc1cc2c(c(O)c1Cl)C(=O)c1c(O)cc(C[C@H](C)O)cc1[C@H]2[C@H]1c2cc(C[C@H](C)O)cc(O)c2C(=O)c2c1cc(OC)c(Cl)c2O` was run?
A: The growth was 8.75% (active).

Q: Which growth does the source give for `O=C(/C(=C/c1ccc([N+](=O)[O-])cc1)SCc1ccc(F)cc1)c1ccc(F)cc1` here?
A: The growth was 97.9%.

Q: For `Cn1c2ccccc2c2c3c(c4c5ccccc5n(C)c4c21)C(=O)OC3`, which growth is on record?
A: The growth was 95.9%.

Q: `COc1ccc(C(=O)c2cc(C)c(OC)c(C)c2)c(OC)c1OC(=O)C(Cl)Cl` was tested. Which growth did it give?
A: The growth was 45.2%.

Q: For `CC(=O)c1ccc(NS(=O)(=O)c2cccc(C(=O)Nc3ccc(Br)cc3)c2)cc1`, which growth is on record?
A: Its growth is 89.2% [25 µM].

Q: With `NC(=NCCCOc1ccc(F)cc1)Nc1ccc(I)cc1` as the compound, how does the growth read?
A: The growth was 89.9%.

Q: Which growth does the source give for `COc1cc(/C=C\c2cc(OC)c(OC)c(OC)c2)cc(N)c1OC` here?
A: The growth was 87.7%.

Q: With `OCc1cnc2ccccc2c1NC1CCCCCC1` as the compound, how does the growth read?
A: Its growth is 100%.

Q: `CN1C(=O)NC(c2ccc3c(c2)OCO3)C=C1c1ccccc1` (stereo not given) was tested. Which growth did it give?
A: The growth was 93.9%.

Q: For `c1ccc(-c2cn3c(ccc4ccccc43)n2)cc1`, which growth is on record?
A: The growth was 77.2%.
